These results are taken from the supplement of paper PMC11634586.

Counter-ions that a name gives are not always drawn. Unmarked numbers belong to inactive results.

This assay concerns NCI-H1688. The experiment in a line: inhibition of cell viability relative to untreated control (fraction); higher = stronger growth inhibition, active = 0.5 or more. To be noted: 30 µM; 24 h. Summed up: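 Compounds from a natural compound library (TargetMol) were tested at 30 µM on NCI-H1688 small cell lung cancer cells for 24 h at 37°C under 5% CO2. Cell Counting Kit-8 absorbance at 450 nm, read in triplicate, gave the viability. The values express inhibition of cell viability as a fraction relative to untreated cells.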
Regarding `CCc1c2c(nc3ccc(OC(=O)N4CCC(N5CCCCC5)CC4)cc13)-c1cc3c(c(=O)n1C2)COC(=O)[C@]3(O)CC` [Irinotecan hydrochloride trihydrate], the “inhibition of cell viability” value is 0.311.

Regarding `C=C1C(=O)O[C@@H]2C[C@@]3(C)CCC[C@H](C)C3=C[C@H]12` [Helenine], the “inhibition of cell viability” value is 0.789 (active).

For `C/C=C\c1ccc(OC)cc1` [cis-Anethol], the “inhibition of cell viability” value is -0.182.

As for `CC1(C)C2CC[C@@]3(C)[C@@H](C(=O)C=C4[C@@H]5C[C@](C)(C(=O)O)CC[C@@]5(C)CC[C@@]43C)[C@]2(C)CC[C@H]1O` (stereo partly specified) [Glycyrrhetinic acid(Enoxolone)], the “inhibition of cell viability” value was -0.198.

With `CC12CCC(CC1)C(C)(C)O2` [Eucalyptol], the “inhibition of cell viability” value is -0.192.

Regarding `CC(=O)OC/C=C(C)/C=C/C=C(C)/C=C/C1=C(C)CCCC1(C)C` [Retinyl acetate], the “inhibition of cell viability” value was -0.265.
